In the library only some 7.9% were active in any assay of this set; here they are far more common.
KB-3-1 cytotox – kills parental KB-3-1 adenocarcinoma cells; KB-3-1 viability, CellTiter-Glo ATP luminescence, 72 h; Potency, µM (series often up to 46.1 µM), most hits filed as cytotoxic; 1.4% of 400,000 active; note: % is set by controls: 0 for no effect and ±100 for the full control effect; nearly all actives have a fitted effect of over 60% in size
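KB-3-1 parental drug-naive adenocarcinoma cells in DMEM/10% FBS, incubated 72 h at 37 C with pin-transferred compounds across a concentration series. Viability by CellTiter-Glo luminescence; concentration-response curves fitted after normalization.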
HT1080NT lethal – kills 2HG-producing HT-1080-NT fibrosarcoma cells | Potency, µM (titrated, usually from 46.1 µM), without a hit: at the top dose activity, negative = less viability, actives largely listed as cytotoxic | HT-1080-NT fibrosarcoma viability, CellTiter-Glo ATP luminescence, 48 h | 1.6% of 360,000 active;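 note: NT is the 2HG producing partner of a matched IDH1 knockdown line; 0% = DMSO-treated cells and -100% = media-only wells without cells; nearly all actives have a fitted effect of over 55% in size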
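HT-1080-NT fibrosarcoma cells (2HG-overproducing), 750 cells/well in RPMI with 5% FBS, dosed after 2 h and incubated 48 h at 37C. CellTiter-Glo luminescence normalized to DMSO and no-cell wells; concentration-response curves fitted and classed.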
MCF10A rereplic – DNA re-replication induction in MCF 10a cells; MCF 10A DNA re-replication, Hoechst nuclear intensity, 48 h; Potency, µM (series often up to 46.1 µM), for inactives: at the highest dose activity, positive = re-replication, hits mostly activators; 2.9% of 350,000 active; AID 624296; note: % of control where 0% means no effect; nearly all actives have a fitted effect of over 50% in size
HT1080 IDH1KD tx – toxicity to HT-1080 IDH1 knockdown cells (counter line) | HT-1080 IDH1 knockdown viability, ATP luminescence, 48 h | Potency, µM (doses to about 46.1 µM), inactives show at the top dose activity, negative = toxicity, actives largely listed as cytotoxic | 2% of 360,000 active | AID 686971;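 note: 0% = DMSO wells and -100% = cell-free medium wells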
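Using the IDH1-knockdown HT-1080 line run in the same batch and compound series as the NT line, viability after 48 h at 37 °C was determined by CellTiter-Glo luminescence and expressed as % activity.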
KB-V1 MDR tox – KB-V1 MDR subline cytotoxicity. AID 1347076. KB-V1 MDR cells viability, CellTiter-Glo, 72 h. Potency, µM (series often up to 46.1 µM), most hits filed as cytotoxic. 3.4% of 400,000 active; note: % is set by controls: 0 for no effect and ±100 for the full control effect; nearly all actives have a fitted effect of over 60% in size
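Drug-selected KB-V1 cells, grown in DMEM lacking phenol red with 10% FBS, receive compound titrations; after three days at 37 degrees C, surviving cell ATP is quantified by CellTiter-Glo luminescence and responses normalized and curve-fitted.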
SW480 rerep – induces DNA re-replication in SW480 colon adenocarcinoma cells; Potency, µM (series often up to 46.1 µM), for the others: top-dose re-replication activation, actives largely listed as activators; AID 624297; SW480 DNA re-replication, Hoechst DNA content imaging, 48 h; 1.8% of 340,000 active; note: % of control where 0% means no effect; nearly all actives have a fitted effect of over 55% in size
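Compounds, transferred as 23 nL by pin tool, were incubated with cells for 48 hr; DNA content per nucleus was then quantified by Hoechst staining and fluorescence plate imaging.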
* hit, by the source's call; i = inactive; ? = inconclusive; . = no result shown; [ ] = remark or other dose. Calls come from the whole dose curve; as a rule, active = well fitted curve in the direction sought with a large enough effect; inconclusive = small, poorly fitted or top-dose-only effect, or another doubt; inactive = no such curve, though single readings can be large; an effect the other way counts as inactive or inconclusive. Potency is the fitted concentration of half-maximal effect.

SMILES	KB-3-1 cytotox	HT1080NT lethal	MCF10A rereplic	HT1080 IDH1KD tx	KB-V1 MDR tox	SW480 rerep
Cc1cnc(NC(=O)c2cc3c(s2)CCCC3)s1	21µM*	-16%	?	-17%	i	0%
NC(=O)c1cnn(-c2ccc3ccccc3c2)c1N	i	1%	9%	4%	i	-2%
CCCCNCCOCCOc1ccccc1-c1ccccc1	i	-22%	23%	-18%	18µM*	?
Cn1c(=O)c2c(nc(SCc3nc(N)nc(N4CCCCC4)n3)n2C)n(C)c1=O	?	8%	-45%	2%	15µM*	27%
COc1cccc(CSc2nc3ccccc3cc2C=O)c1	?	18µM*	13µM*	21µM*	?	1.3µM*
Cc1c(Cl)ccc2c(C(O)CBr)cc(-c3ccccc3)nc12 (stereo not given)	i	?	21µM*	?	i	?
COc1cc(C(=O)NCCOc2cc(C)cc(C)c2)c(Br)c(OC)c1OC	i	?	?	-21%[9.24 µM]	10µM*	?
CC(=O)NC(c1ccccc1)c1nc(-c2ccccc2)cs1 (stereo not given)	i	?	.	30%	i	.
CN(CC(=O)Nc1ccc(Cl)cc1)C(=O)C1CCCC1	i	14%	-18%	0%	i	1%
O=C(CSc1cccc[n+]1[O-])Nc1ccccc1Oc1ccccc1	i	8.2µM*	-1%	6.5µM*	?	?
O=C(Nc1cc(-c2nc3ccccc3o2)ccc1Cl)c1cccc2c(Cl)cccc12	i	.	.	.	?	.
Cc1ccc(Nc2nc(N)nc(CSCCO)n2)cc1	i	-7%	-3%	2%	i	0%
CC(=O)N1Cc2cc(C(=O)NCC(F)(F)F)nc(-c3cccc(-c4cccnc4)c3)c2[C@@H]1CCO	4.1µM*	?	.	6.5µM*	i	.
Cc1cc2oc3c(c(=O)c2cc1C)C1(C(=O)N(C)c2ccccc21)N(CCO)C3=O (stereo not given)	i	.	.	.	i	.
COc1ccc(-n2nc(C#N)c(Cl)cc2=O)cc1	?	7.3µM*	0.73µM*	13µM*	i	?
CCc1nc(N)nc(N)c1-c1ccc(Cl)c([N+](=O)[O-])c1	0.65µM*	?	15%	0.18µM*	i	-4%
CC(=O)c1c(C)[nH]c(C(=O)NCc2ccccc2Cl)c1C	i	0%	2%	-1%	23µM*	-11%
Cc1ccc([N+](=O)[O-])cc1NC(=S)NC(=O)C(C)(C)C	i	?	-8%	10%	i	4%
COc1cccc(NC(=S)N2CCn3cccc3C2c2cccnc2)c1 (stereo not given)	i	-3%	5%	-14%	i	-8%
CCCNC(=O)Cn1c(=O)n(CC2CCC(C(=O)NC)CC2)c(=O)c2sccc21 (stereo not given)	i	.	.	.	?	.
OC(CNCCc1ccc(C(F)(F)F)cc1)COc1ccc2ccccc2c1 (stereo not given)	?	3%	5.8µM*	-7%	?	?
COc1ccc(N/C=C2/Sc3ccccc3NC2=O)cc1	i	-23%	-1%	-2%	i	-87%
CC(=O)NC(c1cccc(F)c1)c1nc(-c2cccc(C(F)(F)F)c2)cs1 (stereo not given)	i	5%	.	19%	i	.
CC1(c2ccc3ccccc3c2)NC(=O)N(CC(=O)N2CCC(C(N)=O)CC2)C1=O (stereo not given)	i	2%	-16%	-3%	i	-89%
C=CC[C@@H](CC(=O)N[C@@H](CO)Cc1ccccc1)C(=O)NC[C@@H](OC(=O)[C@@H](CC=C)Cc1ccc(F)cc1)c1ccccc1	i	1%	-11%	-5%	i	18%
SMILES	KB-3-1 cytotox	HT1080NT lethal	MCF10A rereplic	HT1080 IDH1KD tx	KB-V1 MDR tox	SW480 rerep
COc1ccc(Cl)cc1NC(=O)CN(C)C(=O)Cc1n[nH]c(=O)c2ccccc12	i	1%	4%	-1%	?	-3%
COc1ccc(Br)cc1C(=O)Nc1cccc(NC(=O)c2ccco2)c1	i	-18%	5%	-10%	9.2µM*	-9%
N=C1S/C(=C\c2ccccc2F)C(=O)N1c1ccc(F)cc1	i	2%	-6%	3%	i	-6%
COc1ccc(CNc2ncnc3c2[nH]c2cc(OC)c(OC)cc23)cc1	i	-15%	?	?	i	22%
O=c1ccc2nc3ccccc3sc-2c1	i	?	.	?	i	.
Cc1nnsc1C(=O)N1CCCC(N2CCN(c3ccc(F)cc3)CC2)C1 (stereo not given)	.	5%	1%	8%	.	-2%
ICC[n+]1csc2ccccc21	i	.	.	.	i	.
Oc1c(Br)cc(Br)c2cccnc12	i	16µM*	?	?	?	?
CN(c1ccccc1)S(=O)(=O)c1cccc(NC(=O)COc2cccc([N+](=O)[O-])c2)c1	i	1%	1%	0%	18µM*	-2%
COc1ccc(CNS(=O)(=O)c2ccc(N3CCCCS3(=O)=O)cc2)cc1	16µM*	.	.	.	?	.
CCc1nc(N2CCCCC2)c2oc3ccccc3c2n1	i	?	6%	?	?	?
Cc1cccc(N(CC(=O)N2CCN(c3ccccc3F)CC2)S(C)(=O)=O)c1	i	2%	-2%	0%	i	0%
CCCCNC(=O)C(NC(=O)c1cccc(C(F)(F)F)c1)C(=O)c1ccccc1 (stereo not given)	i	13%	.	8%	i	.
COc1ccccc1OCCOCCOc1ccc(C)cc1[N+](=O)[O-]	i	7%	19%	15%	13µM*	9%
c1ccc(-c2nnsc2-c2ncc[nH]2)cc1	i	11%	-6%	?	i	-2%
Cc1cccc(NC(=S)NNc2cccc(Cl)c2)c1	i	23µM*	?	?	i	?
CN(Cc1ccccc1)C(=O)c1cc2c(s1)-c1ccc(Cl)cc1SC2	i	.	.	.	i	.
